# Sampled rows, rich in hits. Any-hit rate of the full collection: about 12%.
# HCV inh – qHTS Assay for Inhibitors of Hepatitis C Virus (HCV) | Huh7.5.1 HCVcc-Cre infection, luciferase reporter, 44 h | Potency, µM (titrated, usually from 41.8 µM), usual class: inhibitors | hit rate 3.4% among 340,000
#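 Whole-lifecycle infectious HCVcc-Cre system; cells 1,000/well, compound then virus (~0.5 moi) added 4 h after plating, 44 h culture. Luciferase read 15 sec following 15 min substrate incubation, room temp.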
# NS1 inh – qHTS Assay for Inhibitors of Influenza NS1 Protein Function; Potency, µM (doses to about 46.1 µM); hit rate 0.4% among 270,000; calls by dose curve; further: actives are rising curves; nearly all actives have a fitted effect of over 50% in size
#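 S. cerevisiae expressing influenza A NS1, grown in glucose, washed, then diluted 1:100 into pH 6.0 -URA galactose medium with 23 nl compound. Growth recovery read as OD600; NS1-free strain serves as control.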
# Pf growth 48h – Primary qHTS for delayed death inhibitors of the malarial parasite plastid, 48 hour incubation; hit rate 5.9% among 310,000; P. falciparum luciferase growth in erythrocytes, 48 h; Potency, µM (highest dose often 28.7 µM), usual class: inhibitors
#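 A one-generation exposure of luciferase-tagged malaria parasites in RPMI 1640/Albumax erythrocyte culture, 37 C and 5% CO2. Inhibition is inferred from decreased luminescence after adding detection reagent.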
# Pf growth 96h – Primary qHTS for delayed death inhibitors of the malarial parasite plastid, 96 hour incubation. P. falciparum luciferase reporter growth, 96 h. Potency, µM (highest dose often 28.7 µM), usual class: inhibitors. hit rate 6.9% among 320,000. AID 504834, 2011
#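 Compounds incubated with erythrocytes infected by luciferase-expressing P. falciparum (2% hematocrit, 0.05% parasitemia final) for 96 hours, 37 C in 5% CO2. Growth inhibition scored as decreased luciferase luminescence.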
# SARS PLpro yeast – qHTS of Yeast-based Assay for SARS-CoV PLP; S. cerevisiae expressing SARS-CoV PLpro, growth rescue; Potency, µM (highest dose often 32.9 µM), most hits filed as activators; hit rate 0.19% among 330,000; AID 485353, 2010; calls by dose curve; further: nearly all actives have a fitted effect of over 55% in size
# AMA1 RON2 block – qHTS for Inhibitors of AMA1-RON; Towards Development of Antimalarial Drug Lead: Primary Screen; AID 720542, 2013; AlphaScreen AMA1-biotinylated RON2 peptide binding; hit rate 0.2% among 360,000; Plasmodium falciparum AMA1 (3D7) - RON2 peptide interaction; Potency, µM (series often up to 58.2 µM), usual class: inhibitors; further: nearly all actives have a fitted effect of over 45% in size
#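 AMA1 (3D7) with his tag at 25 nM final met compounds first, then biotinylated RON2 peptide at 25 nM; detection used donor plus acceptor beads, 10 µg/mL apiece, read by AlphaScreen after 30 min at room temperature.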
# A number is an active result; . = inactive; ? = inconclusive; / = no result given; ! = not active in a repeat; [ ] = dose if it differs, or a comment. Unless noted, the call rests on the fitted dose curve; in most records, active means well fitted curve in the direction sought with a large enough effect; inconclusive means small, poorly fitted or top-dose-only effect, or another doubt; inactive means no such curve, though single readings can be large; an effect the other way counts as inactive or inconclusive.
SMILES,HCV inh,NS1 inh,Pf growth 48h,Pf growth 96h,SARS PLpro yeast,AMA1 RON2 block
COc1ccc(CN(C)CC(=O)Nc2cccc(S(=O)(=O)N(C)c3ccccc3)c2)c(OC)c1,?,/,?,15µM,.,.
N#Cc1ccc(N=c2ssnc2Cl)cc1,.,.,.,11.7µM!,.,.
COc1ccc(/C(C)=N/NC(=O)CN(c2ccc(OC)cc2)S(=O)(=O)c2ccccc2)cc1,.,.,.,.,.,.
CNC(=O)c1ccc(=O)n(Cc2cccc(C(F)(F)F)c2)c1,.,.,2.94µM,.,.,.
CCOC(=O)/C=C(\C)Sc1cc(=O)oc2ccccc12,?,?,?,?,.,.
CC(C)CCN1CCNC(=O)C1CC(=O)N(C)CCCN1CCOCC1 (stereo not drawn),/,.,.,.,.,.
COc1ccc(-c2cc(C(=O)NCC(c3ccccc3)N(C)C)c3ccccc3n2)cc1OC (stereo not drawn),?,.,10µM,9.3µM,.,.
COC(=O)C1CC(C(=O)OC)C2C(C(=O)OC)CC(C(=O)OC)C12 (stereo not drawn),.,/,/,/,/,.
COc1ccc(-c2cc(C(=O)Nc3ccc(S(=O)(=O)Nc4ncccn4)cc3)c3ccccc3n2)cc1,.,.,?,?,.,.
O=C(CSCc1ccc(Br)cc1)N1CCCC1,.,.,.,?,.,.
N[C@@H](CSCc1ccc(I)cc1)C(=O)O,/,.,/,/,/,/
COc1cccc(/C=C/c2nc(C#N)c(NCC(C)C)o2)c1,?,.,.,.,.,.
CSc1sc(-c2ccnc(SCC(=O)C(C)(C)C)n2)c2c1C(=O)CC(C)(C)C2,.,.,?,4.7µM,.,.
CCn1ncc(Br)c1C(=O)Nc1c(C)nn(Cc2c(F)c(F)c(F)c(F)c2F)c1C,?,.,.,?,?,.
CCCN(CCC)S(=O)(=O)c1ccc(NC(=O)COc2ccccc2)cc1,.,.,/,9.3µM,.,.
CCN(CC(=O)NCc1cccs1)C(=O)CCC(=O)c1ccc(C)cc1,.,/,?,.,.,.
Cc1ccc(NC(=O)C2CCN(S(=O)(=O)c3c(C)noc3/C=C/c3ccco3)CC2)nc1,.,.,.,?,.,.
Cc1noc(C)c1S(=O)(=O)Nc1ccc2c(c1)CC(=O)N([C@H](C)CO)C[C@H](C)[C@@H](CN(C)CC1CC1)O2,?,/,/,/,.,.
NCCNC[C@@H]1COC2(CCCCCCCCCCC2)O1,.,.,8.3µM,7.4µM,.,.
Cn1c(=O)c2c(nc3n2CC(COc2ccc(Cl)cc2)O3)n(C)c1=O (stereo not drawn),.,.,.,?,.,.
O=[N+]([O-])c1cc([N+](=O)[O-])c(Oc2cccc(Cl)c2Cl)cc1NN1CCCCC1,.,.,.,?,.,.
CC(C)CC(=O)NC(=S)Nc1ccc(N2CCCC2)c(Cl)c1,.,.,3.3µM,?,.,.
c1ccc(C2=Nn3c(nnc3-c3ccncc3)SC2)cc1,.,.,.,.,.,.
O=C(O)C1C2C=CC3(CN(c4cccc(C(F)(F)F)c4)C(=O)C13)O2 (stereo not drawn),.,.,.,10µM,.,.
COC(=O)C1=C(c2ccc(Cl)c(C(F)(F)F)c2)C[C@@H]2CC[C@H]1N2C(=O)NCCO,.,/,?,.,.,.
SMILES,HCV inh,NS1 inh,Pf growth 48h,Pf growth 96h,SARS PLpro yeast,AMA1 RON2 block
CC1Sc2ccc(S(=O)(=O)N3CCN(c4cccc(Cl)c4)CC3)cc2NC1=O (stereo not drawn),?,.,.,12µM,.,.
CSc1cccc(NC(=O)C2(S(=O)(=O)c3ccc(C)cc3)CC2)c1,.,/,.,.,.,.
CN1CCN(C(=S)C(=O)Nc2ccc(Br)cc2)CC1,.,.,.,.[5.75 µM],.,.
CCOCCCNC(=O)c1c[nH]c2ccc(OCC)cc2c1=O,.,.,2.3µM,.,.,.
Cc1ccc(NC(=S)N2CCC(N(C)CC3CCCO3)CC2)cc1C (stereo not drawn),.,/,.,1.5µM,.,.
Cc1ccccc1S(=O)(=O)Cc1ccc(C(=O)NCCCN2CCCC2)o1,.,.,.,?,.,.
O=C(NCCCO)/C(=C\c1ccco1)NC(=O)c1ccco1,.,.,.,?,.,.
N#Cc1c(SCC(=O)OCc2ccccc2)nsc1SCC(=O)OCc1ccccc1,.,.,/,.,.,.
O=C(/C=C/c1ccc(Cl)c(Cl)c1)NCc1ccco1,.,.,.,1.9µM,.,.
COc1ccc(CCN(C)Cc2nc(Cc3ccc(OC)c(OC)c3)no2)cc1OC,?,.,.,.,.,.
Cc1ccc(OCC(O)CN2CCN(c3ccccc3)CC2)cc1 (stereo not drawn),.,.,.,.,.,.
Cc1cccc(N2CCN(S(=O)(=O)c3ccc4c(c3)NC(=O)C(C)S4)CC2)c1C (stereo not drawn),0.32µM,.,?,?,.,.
Cn1cc(-c2ccno2)c(C(=O)O)n1,.,/,.,.,.,.
CCCc1nc2ccccc2n1CCOc1ccccc1,.,.,/,4.15µM,.,.
Cc1cccc(OCC(O)CN2CC2)c1 (stereo not drawn),/,/,/,/,/,.
COc1ccc(C2CC(=O)C(C=NCCCN3CCOCC3)=C(O)C2)cc1 (stereo not drawn),.,.,.,3.3µM,.,.
O=C(Nc1ccccc1)c1ccsc1,.,.,.,.,.,.
CCOc1cc(/C=N\Nc2nc(-c3ccc(C)cc3)c(NC(C)=O)s2)ccc1O,?,.,8.28µM,?,.,.
COc1ccc(N2CCN(CCNC(=O)c3c(C)cc(=O)oc3C)CC2)cc1,.,.,11.7µM,?,.,.
CCOC(=O)/C=C(\C)Sc1cc(O)c2ccccc2c1O,?,.,1.5µM,1.7µM,.,.
CC1CCN(c2ccc3c(c2)S(=O)(=O)c2cccc(C(=O)NC4CCCCC4)c2C3=O)CC1,?,/,?,.,.,.
COc1ccc(S(=O)(=O)/N=C2\C=C(Nc3ccc(O)cc3)C(=O)c3ccccc32)cc1,5.6µM,.,0.93µM,.,.,18µM
Cc1ccc(OCC(O)Cn2c(=N)n(Cc3ccccc3)c3ccccc32)cc1 (stereo not drawn),?,.,/,3.7µM,.,.
Nc1nc(CN2CCN(c3ccccc3)CC2)nc(N2CCCc3ccccc32)n1,.,.,?,9.28µM,.,.
Cc1ccc(C)c(NC(=O)CN(C)C(=O)c2cc(C3CC3)nn2-c2ccccc2)c1,?,/,/,/,.,.
O=C(CN1CCN(C(=O)c2ccc(-c3nc4ccccc4s3)o2)CC1)Nc1ccc(F)cc1,12.6µM,/,11.7µM,13.1µM,.,.
CN(C)S(=O)(=O)c1cccc(NC(=O)CCCSc2ccccc2)c1,11µM,.,.,?,.,.
O=C(O)CC1(CC(=O)Nc2ccccc2Br)CCCC1,.,/,/,/,/,.
COc1ccccc1N(CC(=O)Nc1ccccc1C(=O)NCC(C)C)S(C)(=O)=O,.,.,8.3µM,/,.,.

# High-throughput results from PubChem.
